Compound activity from PubChem BioAssay.
NPC1 promoter act: qHTS Assay for NPC1 Promoter Activators; actives 2.4% (n = 320,000); Potency, µM (titrated, usually from 9.22 µM), inactives show at the highest dose activation, most hits filed as activators; AID 485313, 2010; Huh7 NPC1 promoter luciferase reporter, 24 h; further: % of control where 0% means no effect; nearly all actives have a fitted effect of over 60% in size
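Huh7 reporter cells (NPC1 promoter driving luciferase) are dosed with compound for 24 h at 37 °C, 5% CO2; luciferase detection reagent is then added and luminescence measured after 10 min at ambient temperature.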
ELG1 DNA repair: qHTS screen for small molecules that inhibit ELG1-dependent DNA repair in human embryonic kidney (HEK293T) cells expressing luciferase-tagged ELG1; HEK293T ELG1-luciferase reporter, luminescence, 16 h; DNA damage induced by 5-fluorouridine; Potency, µM (highest dose often 46.1 µM), inactives show at the top dose activity change, negative = inhibition, actives largely listed as inhibitors; actives 2.3% (n = 330,000); further: on the % scale 0 is the no-effect control and ±100 the full control effect; nearly all actives have a fitted effect of over 55% in size
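Quantitative HTS, concentration-response format. 2,000 cells/well co-treated with 5-fluorouridine and compound, 16 hr in 5% CO2 at 37 °C; ONE-Glo luminescence read after 30 min.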
Rab9 prom act: qHTS Assay for Rab9 Promoter Activators; AID 485297, 2010; actives 2.8% (n = 320,000); Huh7 Rab9 promoter-luciferase reporter, luminescence, 24 h; Potency, µM (highest dose often 9.22 µM), for inactives: at the top dose activation, negative = inhibition, hits mostly activators; further: % of control where 0% means no effect; nearly all actives have a fitted effect of over 60% in size
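Huh7 cells stably carrying Rab9 promoter–luciferase reporter, plated 1500 cells/well, compound added after 2 h and incubated 24 h at 37 °C; luciferase luminescence then read after 10 min with detection reagent.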
FLuc modulator: qHTS profiling assay for firefly luciferase inhibitor/activator using purifed enzyme and Km concentrations of substrates (counterscreen for miR-21 project). AID 588342, 2011. purified FLuc, Km substrates, luminescence inhibition. Potency, µM (highest dose often 57.5 µM), without a hit: top-dose activity change, negative = inhibition, hits mostly inhibitors. actives 6.9% (n = 360,000);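 further: plate controls were vehicle for no effect and reference inhibitor for full effect; nearly all actives have a fitted effect of over 55% in size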
Target sequence (P08659 whole entry, looked up): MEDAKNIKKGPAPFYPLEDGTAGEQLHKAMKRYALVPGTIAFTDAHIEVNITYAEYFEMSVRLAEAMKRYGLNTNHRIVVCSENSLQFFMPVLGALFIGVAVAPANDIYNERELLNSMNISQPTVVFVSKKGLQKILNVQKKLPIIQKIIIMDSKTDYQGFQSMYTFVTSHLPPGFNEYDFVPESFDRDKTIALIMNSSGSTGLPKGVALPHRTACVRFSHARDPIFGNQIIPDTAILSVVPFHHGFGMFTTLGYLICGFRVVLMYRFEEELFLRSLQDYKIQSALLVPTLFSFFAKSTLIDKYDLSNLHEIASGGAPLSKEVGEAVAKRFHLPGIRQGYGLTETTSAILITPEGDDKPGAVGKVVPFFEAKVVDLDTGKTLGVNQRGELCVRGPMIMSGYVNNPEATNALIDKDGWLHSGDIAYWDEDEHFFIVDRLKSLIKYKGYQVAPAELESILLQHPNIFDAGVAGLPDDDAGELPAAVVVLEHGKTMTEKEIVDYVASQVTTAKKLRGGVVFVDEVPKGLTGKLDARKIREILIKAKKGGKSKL
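Purified P. pyralis luciferase (10nM final) with 10uM D-luciferin and 10uM ATP (Km levels) in 50mM Tris acetate pH 7.5, 10mM Mg acetate, 0.01% Tween-20, 0.05% BSA; qHTS 6-point titration, ~60 µM downward; luminescence read.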
SMN2 splice up: qHTS Assay for Enhancers of SMN2 Splice Variant Expression | actives 2.8% (n = 210,000) | HEK293 SMN2-luciferase splicing reporter, luminescence, 30-36 h | AID 1458, 2008 | Potency, µM (series often up to 46.1 µM), without a hit: at the top dose activity change, positive = activation, hits mostly activators; further: % of control where 0% means no effect; nearly all actives have a fitted effect of over 55% in size
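HEK293 cells carry an SMN2 […]–luciferase reporter in which exon 7 inclusion puts luciferase in frame. Cells were plated 10-12 h before compound addition, then incubated 30-36 h at 37C. ONE-Glo luminescence was read; sodium butyrate at 4.5 mM final served as control.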
ELG1 genotox: qHTS screen for small molecules that induce genotoxicity in human embryonic kidney (HEK293T) cells expressing luciferase-tagged ELG1 | HEK293T ELG1-luciferase reporter, luminescence, 16 h | AID 504466, 2011 | Potency, µM (series often up to 46 µM), without a hit: at the highest dose activity change, positive = activation, hits mostly activators | actives 1.3% (n = 330,000); further: % of control where 0% means no effect; nearly all actives have a fitted effect of over 60% in size
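Luminescence read-out: rising ELG1-luciferase signal, reflecting elevated ELG1 protein under genetic stress, flags genotoxic compounds. Cells were treated for 16 hr at 37 °C before ONE-Glo detection.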
* = called active by the depositor; [ ] = remark or other dose. Only some compounds are listed: those with a hit (about 9.2% of all), similar ones and a draw of the others. The call rests on the fitted dose curve; in most records, active means well fitted curve in the direction sought with a large enough effect; inconclusive means small, poorly fitted or top-dose-only effect, or another doubt; inactive means no such curve, though single readings can be large; an effect the other way counts as inactive or inconclusive. Potency means the concentration at half of the fitted maximal effect.

Screening CCNc1nc(Oc2ccc(OCC(=O)OC)nn2)nc(N2CCOCC2)n1 returned FLuc modulator 0% and SMN2 splice up 4%.
Screening Cc1ccc(N2C(=O)c3ccccc3C2C(=O)c2ccc(O)cc2O)cc1 (stereo unspecified) returned NPC1 promoter act 2%, ELG1 DNA repair -17%, Rab9 prom act -1%, FLuc modulator -5%, SMN2 splice up inconclusive and ELG1 genotox -4%.
COc1ccc(CCNC(=O)c2cnn(-c3ccc(F)cc3)c2C2CCN(C(=O)OC(C)(C)C)CC2)cc1OC was read as FLuc modulator -2%.
For CC1CCN(C(=O)c2ccc(NC(=O)c3nsc4ccccc34)cc2)CC1 the results were FLuc modulator 7.6µM*.
O=C(NCc1n[nH]c(=S)n1-c1ccc([N+](=O)[O-])cc1)c1ccc(S(=O)(=O)N2CCOCC2)cc1 was read as NPC1 promoter act 0%, ELG1 DNA repair -1%, Rab9 prom act -4%, FLuc modulator 2%, SMN2 splice up 1% and ELG1 genotox -1%.
For Cn1cccc1C(=O)OCc1cc(Cl)cc2c1OCOC2 the results were NPC1 promoter act inconclusive, ELG1 DNA repair inconclusive, Rab9 prom act inconclusive, FLuc modulator 13µM*, SMN2 splice up 7% and ELG1 genotox inconclusive.
Screening COc1ccc(CNC(=O)C(C)n2nc(C)c3sc4ccccc4c3c2=O)cc1OC (stereo unspecified) returned FLuc modulator -2%.
Screening CC(C)Sc1nsc2nc(=O)c(/C=C3\C=Nc4ccccc43)c(N)n12 returned NPC1 promoter act -1%, ELG1 DNA repair 1%, Rab9 prom act -2%, FLuc modulator 24µM*, SMN2 splice up 1% and ELG1 genotox 0%.
COc1ccc(Nc2nc3nonc3nc2N2CCCCC2)cc1 was read as NPC1 promoter act 0%, ELG1 DNA repair 21µM*, Rab9 prom act -9%, FLuc modulator -3% and ELG1 genotox -1%.
`COc1cccc2sc(N(C)c3ccccc3)nc12` gave NPC1 promoter act 1.3µM*, ELG1 DNA repair inconclusive, Rab9 prom act 0.5µM*, FLuc modulator 0.85µM*, SMN2 splice up 8.9µM* and ELG1 genotox 1.6µM*.
CC(C)N=c1scc(-c2cccs2)n1/N=C/c1ccc(O)c(O)c1O was read as NPC1 promoter act 2%, ELG1 DNA repair inconclusive, Rab9 prom act 5%, FLuc modulator 24µM*, SMN2 splice up 3%[1.84 µM] and ELG1 genotox inconclusive.
CCn1c(CNC(=O)c2ccccc2F)nnc1SCC(=O)NC1CCCCC1C (stereo unspecified) was read as NPC1 promoter act -1%, ELG1 DNA repair 3%, Rab9 prom act -3%, FLuc modulator 1%, SMN2 splice up -4% and ELG1 genotox -1%.
CCn1c(C)nc2cc(C(=O)N/N=C/c3ccc(O)c(O)c3O)ccc21 was read as NPC1 promoter act -2%, ELG1 DNA repair inconclusive, Rab9 prom act 5%, FLuc modulator 13µM*, SMN2 splice up -18% and ELG1 genotox -17%.
`O=C(Nc1ccc(NC(=O)c2ccco2)nc1)c1cccnc1` gave NPC1 promoter act 2.2µM*, ELG1 DNA repair inconclusive, Rab9 prom act 2µM*, FLuc modulator 11µM*, SMN2 splice up 11µM* and ELG1 genotox inconclusive.
Screening COc1cc(-c2cc3nc(C)c(C)c(=O)n3[nH]2)cc(OC)c1OC returned NPC1 promoter act 0%, ELG1 DNA repair inconclusive, Rab9 prom act -6%, FLuc modulator -5%, SMN2 splice up -4% and ELG1 genotox 0%.
C=C(C(C)=O)C(O)c1ccc2ccccc2c1 (stereo unspecified) was read as SMN2 splice up 1%.
